Here are results for 17 compounds from PubChem BioAssay (NCATS).

Results filed as inconclusive are left out. A call without a number means that no potency is given here. Active and inactive are the calls of the source. Calls come from the whole dose curve; as a rule, active = well fitted inhibition curve with a large enough effect; inconclusive = small, poorly fitted or top-dose-only effect; inactive = flat fitted curve, though single readings scatter.

The target in the assay is Aldehyde dehydrogenase, mitochondrial (Homo sapiens) (UniProt P05091). In words: qHTS for Inhibitors of the Aldehyde Dehydrogenase Family (ALDH2) Primary screen (AID 2061308). Note: nearly all actives have a fitted effect of over 55% in size. The note with it: ALDH2 enzyme inhibition qHTS, 1536-well; series mostly up to 56 µM. For orientation: Quantitative high-throughput screening tests each substance at several concentrations.
On to `CCOc1ccc(CCNC(=O)C2COc3ccccc3O2)cc1OCC` (configuration not stated), for which the Potency result is “inactive”. With `CC(C)(C)c1cccc(-n2cnc3cc(C(=O)N4CCCCC4)ccc32)c1`, the Potency result was “inactive”.

On to `O=C(c1ccc2c(c1)ncn2-c1cccc(C(F)(F)F)c1)N1CCCCC1`, for which the Potency entry was “inactive”.

For the compound `COc1ccc(NC(=O)c2ccc(-c3nc4ccccc4[nH]3)cc2)cc1OC`, the Potency result was “inactive”. As to `COc1ccccc1CNC(=O)Nc1nnc(-c2ccncc2)s1`, the Potency result was “inactive”.

With `CC1=C(C(=O)Nc2ccon2)C2(CCCC2)N=C(Nc2nc3ccccc3o2)N1`, the Potency result is “inactive”.

On to `CCOc1ccc(CCNC(=O)c2cc3sccc3n2Cc2ccncc2)cc1OCC`, for which the Potency entry is “inactive”. Turning to `COc1cccc(CNc2ccc(S(=O)(=O)Nc3ccc(-c4ccccc4)cc3)cc2)c1O`, the Potency entry was “inactive”. As to `O=C(Nc1ccc(F)c(C(F)(F)F)c1)Nc1cccc(-c2ccncc2)n1`, the Potency result was “inactive”. As for `O=C(Cn1cc(CNC(=O)C2CCCCC2)nn1)Nc1cc(C(F)(F)F)ccc1Cl`, the Potency result was “inactive”. Turning to `CCCCNC(=S)NCCCc1cnc[nH]1`, the Potency entry was “inactive”. Consider `COC(=O)C1CCN(C(=O)c2ccc3c(c2)ncn3-c2cccc(C)c2)CC1`, for which the Potency entry is “inactive”. In the case of `Cc1cc(NS(=O)(=O)c2ccc(NC(=O)Cc3cccc4ccccc34)cc2)no1`, the Potency entry is “inactive”. Take `COc1ccccc1C1=Nn2c(nnc2-c2ccccc2O)SC1`: the Potency result was “inactive”. For the compound `c1nc(OCc2cnc[nH]2)c2cc(-c3ccc4c(c3)OCO4)ccc2n1`, the Potency entry is “inactive”. As for `COc1ccc(C2Nc3ccccc3C(=O)N2Cc2ccco2)cc1CSc1c(C)cccc1C` (configuration not stated), the Potency entry is “inactive”.

As to `Cc1ccc(OCCn2c(CCNC(=O)c3ccccc3F)nc3ccccc32)cc1`, the Potency result was “inactive”.
